Shown are actives, neighbours in structure and some others; about 10% of the full set was active somewhere.
GPT2 inhibitor = GPT2 alanine aminotransferase inhibition; Q8TD30; Recombinant GPT2, coupled pyruvate oxidase/HRP Amplex Red fluorescence; Potency, µM (highest dose often 57.7 µM), without a hit: at the top dose activity change, negative = inhibition, hits mostly inhibitors; 100,000 compounds, 0.25% hits; further: nearly all actives have a fitted effect of over 60% in size
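Inhibition is scored from Amplex Red fluorescence generated when pyruvate oxidase and HRP act on pyruvate released by GPT2. Reactions contain 10ng/uL enzyme, 250uM a-KG and 2mM L-alanine and run 30 min at room temperature.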
NPR1 antag = antagonists of human natriuretic peptide receptor Npr1. P16066. HEK293 hNpr1 GloSensor cGMP, ANP-stimulated luminescence. Potency, µM (top dose mostly 46.3 µM), without a hit: at the top dose activity change, negative = inhibition, usual class: inhibitors. 76,000 compounds, 1.6% hits; calls by dose curve; further: nearly all actives have a fitted effect of over 60% in size
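HEK293 cells stably expressing human Npr1 and cGMP GloSensor pGS-40F, loaded 2 h with 2% GloSensor reagent, given compound 30 min at room temperature. Luminescence read before and 20 min after 0.1 nM hNppA.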
Luciferase inh = blocks purified firefly luciferase enzyme activity | AID 1347043 | purified P. pyralis luciferase, luminescence, biochemical | P08659 | 76,000 compounds, 2.5% hits | Potency, µM (series often up to 115 µM), hits mostly inhibitors; further: nearly all actives have a fitted effect of over 65% in size
Target sequence (P08659 whole entry, looked up): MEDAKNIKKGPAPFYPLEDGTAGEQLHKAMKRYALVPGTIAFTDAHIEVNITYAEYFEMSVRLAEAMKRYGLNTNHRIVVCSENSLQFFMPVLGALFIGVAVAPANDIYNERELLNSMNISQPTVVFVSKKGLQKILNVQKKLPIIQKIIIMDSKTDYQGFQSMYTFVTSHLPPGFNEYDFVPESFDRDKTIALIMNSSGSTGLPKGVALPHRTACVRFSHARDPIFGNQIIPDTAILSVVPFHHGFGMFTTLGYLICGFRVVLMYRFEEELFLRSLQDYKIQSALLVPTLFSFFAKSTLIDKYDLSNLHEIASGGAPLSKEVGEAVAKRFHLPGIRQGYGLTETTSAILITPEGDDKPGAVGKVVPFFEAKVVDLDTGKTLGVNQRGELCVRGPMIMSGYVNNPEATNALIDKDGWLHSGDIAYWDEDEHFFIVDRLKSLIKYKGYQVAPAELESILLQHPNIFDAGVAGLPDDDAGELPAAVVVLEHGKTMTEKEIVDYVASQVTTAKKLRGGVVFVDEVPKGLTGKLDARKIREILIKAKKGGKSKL
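Inhibitors were tested against purified firefly luciferase in a biochemical, low-substrate format (both substrates at 10uM) and luminescence measured with a CCD imager.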
3T3 cytotox = kills NIH 3T3 cells; NIH 3T3 viability, CellTiter-Glo ATP luminescence, 48-72 h; Potency, µM (top dose mostly 96.7 µM), for inactives: top-dose activity change, negative = cytotoxicity, hits mostly inhibitors; 94,000 compounds, 4.3% hits; further: nearly all actives have a fitted effect of over 55% in size
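Luminescent ATP readout (CellTiter-Glo, 10 min RT) after 48 or 72 hr compound exposure of NIH 3T3 cells seeded at 400 cells/well in 1536-well format; quantitative HTS.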
HEK293 tox = cytotoxic compounds in HEK 293 cells | HEK 293 viability, ATP luminescence (CellTiter-Glo), 48-72 h | Potency, µM (doses to about 115 µM), for the others: top-dose activity change, negative = cytotoxicity, actives largely listed as inhibitors | 94,000 compounds, 6.6% hits; further: nearly all actives have a fitted effect of over 60% in size
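Viability of HEK 293 cells, plated at 250 cells/well, was judged by cellular ATP after compound treatment for 48 or 72 hr. Luminescence was imaged 10 min after CellTiter-Glo addition at room temperature.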
* marks the source's active call; other numbers are inactive results; i = inactive; ? = inconclusive; . = not tested or not shown; [ ] = dose if it differs, or a comment. Unless noted, the call rests on the fitted dose curve; in most records, active means well fitted curve in the direction sought with a large enough effect; inconclusive means small, poorly fitted or top-dose-only effect, or another doubt; inactive means no such curve, though single readings can be large; an effect the other way counts as inactive or inconclusive. On the % scale 0 is the no-effect control and ±100 the full control effect; potency means the concentration at half of the fitted maximal effect.

SMILES | GPT2 inhibitor | NPR1 antag | Luciferase inh | 3T3 cytotox | HEK293 tox
Cc1ccc(C(=O)Nc2ccc3c(N4CCCCC4)ncnc3c2)cc1F | 3% | -29% | i | ? | ?
O=C(NCC(=O)N1CCC(Cc2ccccc2)CC1)c1ccc(-c2cnc3ccccc3c2)cc1 | -5% | . | . | ? | 10µM*
COC(=O)[C@@H]1Cc2c([nH]c3ccccc23)[C@H]2C[C@H](NCc3cccs3)C[C@@H](c3ccccc3)N21 | -15% | -23% | i | 25µM* | ?
CC(C)Cn1c(=O)c(C(=O)N2CCN(C(=O)Nc3ccc(Cl)cc3)CC2)nc2cccnc21 | i | . | . | -19% | i
COC(=O)Nc1nc2ccc(C(=O)c3ccccc3)cc2[nH]1 | 2% | . | . | . | .
O=c1n(-c2ccc(Cl)cc2)nc2n1CCN(Cc1cccc3ccccc13)C2 | 0% | . | . | 1% | -25%
O=C(C1CCCN(Cc2cccc(-c3ccsc3)c2)C1)N1CCC(Cc2ccccc2)CC1 (stereo not given) | -4% | . | . | ? | 40µM*
O=[S+]([O-])(NC1CCN(Cc2cccc(-c3cccs3)c2)CC1)c1cccs1 | i | . | . | ? | ?
Cc1ccc2oc([C@H]3CCN(Cc4ccc(N(C)C)cc4)C3)nc2c1 | -22%[88.5 µM] | -20%[70.6 µM] | 45µM* | ? | ?
COc1ccc(CN2C[C@H](COCc3ccccc3)Oc3ccncc3[S+]2(=O)[O-])cc1 | i | . | . | ? | ?
COc1ccc(Nc2ccnc(N3CCC(C(=O)N4CCCC4)CC3)n2)cc1 | -19% | . | . | ? | ?
Cc1cccc(N(C)c2ccc3nnc(-c4cc(C#N)ccn4)n3n2)c1 | 5%[88.5 µM] | ? | i | ? | ?
CN(CC[C@H]1CN(C(=O)c2ccc(C(F)(F)F)cc2)CC[C@H]1CC(=O)O)c1ccccc1 | -2% | 3% | i | 35µM* | 0%
COc1cccc(-c2cc(C(=O)N3CCN(C)CC3)c3cnn(C)c3n2)c1 | . | . | . | -13% | -5%
COc1ccc(NC(=O)[C@@H]2C[C@@H](c3cccc(C(F)(F)F)c3)N(CC3CCOCC3)C2)cc1 | -7% | 2% | i | ? | ?
Cn1cc(-c2cc(-c3ccncc3)c3cncn3c2)cn1 | ? | -4%[70.6 µM] | i | 40µM* | ?
CNC(=O)c1cc(C)nc2onc(C3CCN(C(=O)Cc4ccc(F)cc4)C3)c12 (stereo not given) | . | . | . | -16% | 0%
COc1ccc(Nc2ccnc(N3CCCC(C(=O)NCCc4ccccc4)C3)n2)cc1 (stereo not given) | i | . | . | ? | ?
CC(C)NC(=O)c1cc(-c2cccc(C(F)(F)F)c2)c2cccn2n1 | i | . | . | ? | 35µM*
Cc1ccc(Nc2ccnc(N3CCC(NC(=O)c4ccc(C(F)(F)F)cc4)CC3)n2)cc1 | i | . | . | 13µM* | ?
CN(C)c1ccc(C(=O)NC2CCCN(c3cc(-c4ccc(F)cc4)[nH]n3)C2)cc1 (stereo not given) | -16% | -10% | ? | ? | 35µM*
Cc1ccc(C2c3cc(OCc4nc(C(=O)NCC(C)C)co4)ccc3CCN2C(=O)C2CC2)cc1 (stereo not given) | -18% | -1% | i | ? | 40µM*
COC[C@@H]1CN(C(=O)c2ccc3ccccc3n2)C[C@H]1c1ccncc1 | i | -10% | i | -25% | i
Fc1ccc2nc([C@H]3CCN(Cc4ccc(F)c(F)c4)C3)[nH]c2c1 | ? | ? | ? | ? | 56µM*
COc1cccc(CNC(=O)c2cc(-c3cccs3)c3cccn3n2)c1 | i | . | . | ? | ?
SMILES | GPT2 inhibitor | NPR1 antag | Luciferase inh | 3T3 cytotox | HEK293 tox
COc1ccccc1-n1c(=O)c(C(=O)NCC(F)F)nc2cccnc21 | ? | . | . | -13% | i
COCCOc1ncccc1-c1noc([C@@H]2CCCN2C(C)C)n1 | 4%[88.5 µM] | -4%[70.6 µM] | i | -13%[138 µM] | -22%[172 µM]
COc1cccc([S+](=O)([O-])N2CCC3(CC(c4cccc(C(F)(F)F)c4)=NO3)C2)c1 (stereo not given) | -18% | . | . | -24% | -28%
COc1ccc(CC2CCN(C(=O)c3c(C)noc3-c3ccc4c(c3)OCO4)CC2)cc1 | 2% | ? | i | 25µM* | 35µM*
Cc1nnc(-c2cc(-c3cccc(F)c3)ccn2)n1Cc1ccccc1 | i | 1%[70.6 µM] | i | ? | 89µM*
COCCCNC(=O)C1CCCCc2nnc(-c3ccccc3)n21 (stereo not given) | -4% | . | . | 4% | 0%
c1ccc(-c2[nH]ncc2CN2CCCC(N3CCN(c4ccccc4)CC3)C2)cc1 (stereo not given) | i | 1% | i | -15% | ?
Cc1ccc(C2Cn3nnc(C(=O)N4CCC(C(=O)NCc5ccccc5)CC4)c3CO2)cc1 (stereo not given) | i | 3% | 40µM* | -8% | 3%
COCCN1C(=O)c2ccccc2C(C(=O)Nc2nc3ccccc3[nH]2)C12CCCC2 (stereo not given) | i | 5% | i | -4% | 5%
CCCN(C)c1nccnc1OC1CCN(C(=O)c2ccc(F)cc2)C1 (stereo not given) | i | -11% | 35µM* | -13% | ?
COc1ccc(NC(=O)NCC2CCC(=O)N(Cc3ccccc3)CC2)cc1F (stereo not given) | i | . | . | -33% | -15%
CC1Oc2ccc(NC(=O)c3cccs3)cc2CN(CCOc2ccccc2)C1=O (stereo not given) | i | -20% | i | ? | 40µM*
c1ccc(-c2ccc3ncc(Nc4ccccn4)n3n2)cc1 | -8%[88.5 µM] | -23%[70.6 µM] | i | ? | ?
COc1ccc(-c2ccccc2C(=O)N2CCC(NC(=O)c3ccccc3OC)CC2)nn1 | . | . | . | 1% | 0%
O=C(CC1CCCC1)NC1CCN(C(=O)N2CC3CC(C2)[C@H]2CCCC(=O)N2C3)CC1 (stereo not given in full) | -11% | -6% | i | 0% | 6%
COc1cccc(-c2cn3cc(C(=O)NCCc4ccc(Cl)cc4)nc3s2)c1 | i | . | . | -13% | 32µM*
COc1ccccc1C(=O)NC1CCCN(Cc2cccc(-c3ccc(C)c(Cl)c3)c2)C1 (stereo not given) | -6% | . | . | ? | 40µM*
Cc1ccc(CN2CCC(Cn3c(C)cnc3-c3cccnc3)CC2)s1 | i | . | . | ? | ?
COC(=O)N1CCC(C(=O)N2CCC(c3nc4ncccc4[nH]3)CC2)C1 (stereo not given) | i | . | . | ? | 35µM*
Cc1nn2c(c1-c1ccnn1C(C)C)N(C(=O)COc1ccccc1C(N)=O)CCC2 | -8%[88.5 µM] | 14%[70.6 µM] | i | 28µM* | 0%[172 µM]
